The supplement of paper PMC9694430

What was measured:
Experiment in all cases: thermal shift delta Tm vs DMSO control; higher = stronger stabilization (binding)
Conditions in all cases: 12.5 µM; protein concentration 2 µM
[1] = system: LOC_OS01G01410-cb001
Outline: (§1)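 Heating from 25°C to 95°C at 0.05°C/s, fluorescence was recorded for 19.5 μl wells of 2 μM E. coli-expressed, purified rice kinase domain in 100 mM potassium phosphate pH 7.5, 150 mM NaCl, 10% glycerol and 5 × SYPRO Orange with compound in DMSO. Boltzmann fits gave melting temperatures for this differential scanning fluorimetry assay. The shift reported is the mean of three replicates against the DMSO-only protein.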

[2] = system: LOC_OS01G02750-cb003
Outline: as §1

[3] = system: LOC_OS01G10900-cb004
Outline: as §1

[4] = system: LOC_OS01G13800-cb001
Outline: as §1

[5] = system: LOC_OS01G14860-cb001
Outline: as §1

[6] = system: LOC_OS01G21960-cb002
Outline: as §1

[7] = system: LOC_OS01G39600-cb002
Outline: as §1

[8] = system: LOC_OS01G48390-cb002
Outline: as §1

[9] = system: LOC_OS01G51400-cb002
Outline: as §1

[10] = system: T1, LOC_OS01G52050-cb004
T1 sequence (whole entry): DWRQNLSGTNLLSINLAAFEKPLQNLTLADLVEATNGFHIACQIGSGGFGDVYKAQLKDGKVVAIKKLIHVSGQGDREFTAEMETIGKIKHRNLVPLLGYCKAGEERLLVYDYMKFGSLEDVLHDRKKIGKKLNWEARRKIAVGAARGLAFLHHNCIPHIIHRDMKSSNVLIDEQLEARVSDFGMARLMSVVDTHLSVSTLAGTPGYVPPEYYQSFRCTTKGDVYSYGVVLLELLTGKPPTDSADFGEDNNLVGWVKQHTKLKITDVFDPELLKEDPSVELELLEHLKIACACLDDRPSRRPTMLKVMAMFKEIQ
Outline: as §1

[11] = system: LOC_OS01G57100-cb003
Outline: as §1

[12] = system: LOC_OS01G60330-cb001
Outline: as §1

[13] = system: LOC_OS01G60700-cb002
Outline: as §1

[14] = system: LOC_OS01G63280-cb003
Outline: as §1

[15] = system: LOC_OS01G67340-cb003
Outline: as §1

[16] = system: LOC_OS01G70970-cb002
Outline: as §1

[17] = system: LOC_OS02G07810-cb001
Outline: as §1

[18] = system: LOC_OS02G08530-cb003
Outline: as §1

[19] = system: LOC_OS02G14120-cb001
Outline: as §1

[20] = system: LOC_OS02G17970-cb001
Outline: as §1
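Note: purified Escherichia coli-expressed rice kinase domain construct.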

Row | Structure (SMILES) | thermal shift delta Tm [1] [°C] | thermal shift delta Tm [2] [°C] | thermal shift delta Tm [3] [°C] | thermal shift delta Tm [4] [°C] | thermal shift delta Tm [5] [°C] | thermal shift delta Tm [6] [°C] | thermal shift delta Tm [7] [°C] | thermal shift delta Tm [8] [°C] | thermal shift delta Tm [9] [°C] | thermal shift delta Tm [10] [°C] | thermal shift delta Tm [11] [°C] | thermal shift delta Tm [12] [°C] | thermal shift delta Tm [13] [°C] | thermal shift delta Tm [14] [°C] | thermal shift delta Tm [15] [°C] | thermal shift delta Tm [16] [°C] | thermal shift delta Tm [17] [°C] | thermal shift delta Tm [18] [°C] | thermal shift delta Tm [19] [°C] | thermal shift delta Tm [20] [°C]
1 | CCn1c2ccccc2c2cc(Nc3ccnc(NCCCN4CCOCC4)n3)ccc21 | -0.05 | -0.06 | 0.59 | -0.29 | 0.53 | 0.58 | -0.04 | 0.62 | 0.13 | 0.07 | 0.92 | 1.04 | 0.87 | 0.29 | 0.51 | 0.28 | 0.54 | 1.04 | -0.17 | 0.22
2 | CCNC(=O)Nc1ccc(-c2nc(N3CCOC[C@@H]3C)c3c(n2)C(C)(C)S(=O)(=O)C3)cc1 | 0.67 | 1.05 | 0.47 | 0.09 | 0.6 | 0.34 | -0.26 | -0.02 | 0.22 | 3.06 | 2.26 | 0.52 | -0.02 | 0.04 | 0.5 | 0.57 | -0.58 | 0.6 | 1.4 | -0.21
3 | Cc1cc(C(=O)NOCCO)c(Nc2ccc(I)cc2F)n(C)c1=O | 0.56 | 0.29 | 0.4 | 0.2 | 0.16 | 0.85 | -0.46 | 0.25 | -0.04 | -0.21 | 1.03 | 0.4 | 0.64 | 0.19 | -0.42 | 0.23 | 0.73 | 0.29 | -0.53 | 0.08
4 | CN(C)S(=O)(=O)c1ccc2c(c1)/C(=C/c1cc3c([nH]1)CCCC3)C(=O)N2 | 0 | 6.57 | 2.65 | 1.7 | 1.95 | 3.86 | 3.22 | 2.42 | 3.07 | 13 | 6.51 | 10.9 | 1.5 | 7.86 | 11.3 | 5.65 | 1.5 | 5.64 | 13 | 1.69
5 | COc1cc(Nc2c(C#N)cnc3cc(OCCCN4CCN(C)CC4)c(OC)cc23)c(Cl)cc1Cl [Bosutinib (SKI-606)] | 0.89 | 0.44 | -0.3 | 0.52 | 0.06 | -0.08 | -0.04 | 0.05 | -0.09 | 0.17 | 0.91 | 1.47 | 0.95 | -0.23 | -0.85 | 0.24 | 0.38 | 0.38 | 0.1 | -0.22
6 | Cc1cccc(Nc2nc(NC3CCCCC3N)ncc2C(N)=O)c1 (stereo not given) | 0.04 | 1.48 | 0.43 | -0.24 | 1.5 | 1.75 | 0.32 | 0.09 | 0.29 | 6.64 | 2.09 | 1.38 | 1.44 | 0.64 | 2.38 | 2.39 | -0.08 | 4.25 | 4.75 | 0.86
7 | CCN1CCN(Cc2ccc(-c3cc4c(N[C@H](C)c5ccccc5)ncnc4[nH]3)cc2)CC1 | 3.01 | 0.66 | 3.11 | 0.28 | 0.24 | 0.28 | 2.27 | 0.54 | 0.24 | 0.44 | 0.7 | 1.5 | 0.28 | 0.52 | -0.08 | 0.5 | 1.12 | 0.67 | 3.81 | 0.8
8 | COc1cc(N2CCC(N)CC2)ccc1Nc1ncc(Cl)c(-c2c[nH]c3ccccc23)n1 | 0.82 | 0.87 | 2.95 | -0.64 | 1.41 | 3.79 | -2.78 | 0.17 | 1.21 | 5.27 | 5.66 | 7.59 | 2.23 | 0.87 | 0.6 | 6.87 | 1.19 | 7.02 | 9.17 | 1.36
9 | NCC(=O)Nc1ccc(-n2nc(C(F)(F)F)cc2-c2ccc3c(ccc4ccccc43)c2)cc1 | 1.11 | 6.14 | 0.31 | -0.76 | -0.8 | 0.55 | 2.28 | 0.79 | -0.21 | 2.4 | 0.88 | 4.36 | 0.02 | 3.67 | -0.53 | 0.2 | 0.25 | 0.42 | 1.29 | -0.34
10 | C#Cc1cccc(Nc2ncnc3cc(OC)c(OCCCCCCC(=O)NO)cc23)c1 | 0.66 | 0.59 | 0.97 | 0.44 | 0.54 | 0.53 | 1.06 | 1.12 | 0.13 | 0.41 | 0.24 | 0.19 | 0.52 | 0.06 | -0.47 | 0.22 | 0.79 | 0.57 | 1.05 | 0.31
11 | CN1CC[C@H](c2c(O)cc(O)c3c(=O)cc(-c4ccccc4Cl)oc23)[C@H](O)C1 [Flavopiridol (Alvocidib)] | 0.72 | 0.39 | 0.16 | 0.35 | 4.54 | 1.94 | 1.37 | 0.03 | -0.2 | 0.8 | 0.96 | 0.94 | 0.39 | 0.37 | -0.01 | 1.4 | 0.63 | 1.53 | 1.28 | -0.3
12 | O=c1cc(N2CCOCC2)oc2c(-c3ccccc3)cccc12 | 1.06 | -0.94 | 3.69 | 0.14 | 0.93 | 0.79 | 0.29 | 1.24 | 0.33 | 0.42 | 0.48 | 1.07 | 1.31 | 0.43 | -0.28 | 0.36 | 1.28 | 0.91 | 0.08 | 0.84
